{"source": "PubChem BioAssay", "note": "Entries with a potency or affinity are not part of this list. Activity calls are given as the source filed them. How the calls were made is not given here.", "data": [{"assay": "OVCAR8 cell viability loss – plate reader, dry powder samples, PAX8 project, dose response (AID 743197)", "settings": "series mostly up to 35 µM", "values": [{"smiles": "COc1cccc(-c2ccc3c(c2)[C@@H]2[C@@H](CCN2S(=O)(=O)c2ccccc2C)[C@H](CO)N3C)c1", "outcome": "inactive"}, {"smiles": "C[C@H](CO)N1C[C@H](C)[C@H](CN(C)CC2CCCCC2)OCCCC[C@H](C)Oc2ccc(NC(=O)Nc3ccccc3)cc2C1=O", "outcome": "inactive"}, {"smiles": "C[C@H](CO)N1C[C@H](C)[C@@H](CN(C)S(=O)(=O)c2ccc(Cl)cc2)OCCCC[C@H](C)Oc2ccc(NS(=O)(=O)c3ccc(F)cc3)cc2C1=O", "outcome": "inactive"}, {"smiles": "COc1ccc(S(=O)(=O)Nc2ccc3c(c2)C(=O)N([C@H](C)CO)C[C@H](C)[C@H](CN(C)S(=O)(=O)c2ccc(F)cc2)OCCCC[C@H](C)O3)cc1", "outcome": "inactive"}, {"smiles": "C[C@H]1CN([C@@H](C)CO)S(=O)(=O)c2ccc(C#Cc3ccccc3F)cc2O[C@H]1CN(C)C(=O)c1ccc2c(c1)OCO2", "outcome": "inactive"}, {"smiles": "O=C(C1CCC1)N1CCCCN2[C@H](CO)[C@H](c3ccc(-c4cccc(F)c4)cc3)[C@H]2C1", "outcome": "inactive"}, {"smiles": "COc1ccc(NC(=O)Nc2ccc3c(c2)C(=O)N([C@@H](C)CO)C[C@@H](C)[C@@H](CN(C)Cc2ccc(C(F)(F)F)cc2)O3)cc1", "outcome": "inactive"}, {"smiles": "O=S(=O)(c1ccccc1F)N1CC[C@@H]2[C@H](CO)Nc3ccc(C4=CCCCC4)cc3[C@@H]21", "outcome": "inactive"}, {"smiles": "C[C@@H]1CCCCO[C@@H](CN(C)Cc2ccc(C(F)(F)F)cc2)[C@H](C)CN([C@@H](C)CO)C(=O)c2cc(NS(=O)(=O)c3ccc(Cl)cc3)ccc2O1", "outcome": "inactive"}, {"smiles": "C[C@@H]1CCCCO[C@H](CN(C)Cc2ccncc2)[C@H](C)CN([C@H](C)CO)C(=O)c2cc(NC(=O)Nc3ccc(C(F)(F)F)cc3)ccc2O1", "outcome": "inactive"}, {"smiles": "C[C@@H]1CN([C@@H](C)CO)C(=O)c2cc(N(C)C)ccc2O[C@@H](C)CCCCO[C@H]1CN(C)S(=O)(=O)c1ccc(F)cc1", "outcome": "inactive"}, {"smiles": "COc1ccc(C#Cc2ccc([C@H]3[C@@H](CO)N4CCCCN(C(=O)Nc5ccccc5)C[C@H]34)cc2)cc1", "outcome": "inactive"}, {"smiles": "COc1ccc2c3c([nH]c2c1)[C@@H](CO)N(C(=O)Nc1cccc(F)c1)CC31CCN(S(=O)(=O)c2cccc(C)c2)CC1", "outcome": "inactive"}, {"smiles": "C[C@H]1CCCCO[C@H](CN(C)C(=O)Nc2ccc(C(F)(F)F)cc2)[C@@H](C)CN([C@@H](C)CO)C(=O)c2cc(NS(=O)(=O)c3cccs3)ccc2O1", "outcome": "inactive"}, {"smiles": "C[C@H]1CCCCO[C@H](CN(C)Cc2ccc(C(F)(F)F)cc2)[C@@H](C)CN([C@@H](C)CO)C(=O)c2cc(NC(=O)Nc3ccc(F)cc3)ccc2O1", "outcome": "inactive"}]}]}
